# Reference: PubChem BioAssay AID1347422 (Sanford-Burnham Center for Chemical Genomics, 2020)
# The full ranking holds about 1,000 compounds; the median of “thermal shift dTm” is about 0.19, and the highest 2% start at about 1.7. This is one part of a sample in which the highest values are shown more often than they occur. Calls of active or inactive are those of the source.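 How the source made its calls: active means mean rise in melting temperature of at least 1 degC over same-plate control wells; inactive means below that, where a call was filed.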
# Target: Sulfhydryl oxidase 1 (Homo sapiens) (UniProt O00391)
# Assay: ligand-induced melting shift of human QSOX1 – biophysical, protein thermal shift, single concentration, QSOX1 inhibitor project, confirmation (AID 1347422);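 further: dTm is compound Tm minus mean Tm of DMSO-only wells on that plate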
# Settings: recombinant hQSOX1 thermal shift, Sypro Orange, at 25 µM, stronger effect = higher value
# Chain of Sulfhydryl oxidase 1 (Homo sapiens) (O00391 whole entry, looked up): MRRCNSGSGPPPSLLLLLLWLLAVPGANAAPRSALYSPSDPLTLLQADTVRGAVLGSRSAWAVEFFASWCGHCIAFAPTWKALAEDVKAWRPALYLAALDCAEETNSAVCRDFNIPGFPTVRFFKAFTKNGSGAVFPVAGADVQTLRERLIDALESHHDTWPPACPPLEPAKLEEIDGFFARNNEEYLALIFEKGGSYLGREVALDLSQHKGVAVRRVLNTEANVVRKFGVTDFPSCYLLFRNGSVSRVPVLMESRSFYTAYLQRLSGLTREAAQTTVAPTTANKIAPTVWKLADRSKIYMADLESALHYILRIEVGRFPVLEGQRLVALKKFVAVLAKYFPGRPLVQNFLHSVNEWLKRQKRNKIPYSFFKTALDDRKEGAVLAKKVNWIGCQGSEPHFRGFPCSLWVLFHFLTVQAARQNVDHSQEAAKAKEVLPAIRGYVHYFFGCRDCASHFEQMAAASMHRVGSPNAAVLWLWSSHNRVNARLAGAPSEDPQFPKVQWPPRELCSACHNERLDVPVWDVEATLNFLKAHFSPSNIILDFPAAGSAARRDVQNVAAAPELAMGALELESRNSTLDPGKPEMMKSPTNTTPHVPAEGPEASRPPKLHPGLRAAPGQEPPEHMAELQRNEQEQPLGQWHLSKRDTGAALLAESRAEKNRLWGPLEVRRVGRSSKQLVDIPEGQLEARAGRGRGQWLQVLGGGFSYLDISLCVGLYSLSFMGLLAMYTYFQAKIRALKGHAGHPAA
row,Structure (SMILES),thermal shift dTm
1,CCNS(=O)(=O)c1ccc(NC(=O)Nc2cc(C)ccc2OC)cc1,1.17 °C (active)
2,CCOc1ccc(C(=O)Nc2cc(C)ccn2)cc1[N+](=O)[O-],0.43 °C
3,CCCC(=O)Nc1cccc(NC(=O)/C=C/c2ccc(Cl)cc2)c1,-31.6 °C (inactive)
4,COc1ccc2c(c1OC)C(=O)N(c1ccc(Cl)cc1)C2,0.81 °C
5,CCCN(CC1CC1)C(=O)c1cc(COc2ccc(OC)cc2Cl)on1,0.09 °C
6,C/C=C/c1c(F)c(F)c(Oc2cccc(NC(C)=O)c2)c(F)c1F,0.63 °C
7,c1csc(-c2nc(-c3cccs3)c(-c3cccs3)[nH]2)c1,0.06 °C
8,CCCn1c(=O)[nH]c(=O)c2c(-c3cccc4ccccc34)ccnc21,0.25 °C
9,N/C(=N\c1nc(-c2cccs2)cc(C(F)(F)F)n1)Nc1ccc2c(c1)OCCO2,0.35 °C
10,Cc1oc(-c2ccccc2NS(C)(=O)=O)nc1CN(C)Cc1ccc(OC(F)F)cc1,0.18 °C
11,O=C(Nc1ccc(C(F)(F)F)cc1Cl)c1cc([N+](=O)[O-])[nH]n1,1.73 °C (active)
12,Cc1cc(NC(=O)c2ccccn2)ccc1NC(=O)c1cc2ccccc2o1,0.19 °C
13,Cc1ccc(NC(=O)N2CCC(Cc3ccccc3)CC2)cc1,0.07 °C
14,COc1cccc(C(=O)Nc2nc3ccc(Cl)cc3s2)c1,0.62 °C
15,Cc1ccc(-n2[nH]c(CSc3nnnn3-c3ccccc3)cc2=O)cc1,0.43 °C
16,Cc1cnc(CNCc2ccccc2OCC(O)CN(C)C2CCCCC2)cn1 (configuration not stated),0.14 °C
17,COc1ccc(C(=O)Nc2ccc(NC(C)=O)cc2)cc1C,1.48 °C (active)
18,O=C(/C=C/c1ccc(Cl)cc1)Nc1cccnc1,2.02 °C (active)
19,CCc1cc(-c2n[nH]c(C)c2Oc2ccc(F)cc2)c(O)cc1OC,0.02 °C
20,COc1ccc(-c2cc(C(F)(F)F)nc(NCc3cccs3)n2)cc1OC,0.11 °C
21,COc1ccc(C)cc1NC(=O)Nc1ccc(NC(C)=O)cc1,0.57 °C
22,Cc1ccc(S(=O)(=O)Nc2cccc(NC(=O)c3cccs3)c2)cc1,0.48 °C
23,N#Cc1nc(/C=C/c2cccs2)oc1NCCc1ccccc1,-37.7 °C (inactive)

row,Structure (SMILES),thermal shift dTm
1,O=C(Nc1n[nH]c(-c2ccccc2)n1)N1CCC2(C=Cc3ccccc32)CC1,0.09 °C
2,Cc1cc(Br)cc(C)c1NC(=O)/C=C/c1ccco1,0.52 °C
3,CC(=O)c1sc(Nc2ccc(Oc3ccccc3)cc2)nc1C,0.15 °C
4,FC(F)(F)c1ccc(Cl)c(Nc2nnc(-c3ccncc3)s2)c1,0.77 °C
5,CCSC1=N/C(=C\c2ccc(-c3cccc(Cl)c3)o2)C(=O)S1,0.25 °C
6,NC(=O)c1ccc(-c2ccc3[nH]ccc3c2)nc1,0.79 °C
7,CCc1ccc(C(=O)Nc2cccc(NC(=O)c3ccco3)c2)cc1,2.18 °C (active)
8,Cc1ccc(-c2n[nH]c(-c3ccncc3)n2)cc1,0 °C
9,CCc1ccc(NC(=O)Nc2ccc(Br)cn2)cc1,0.09 °C
10,CSc1cccc(NC(=O)NCc2ccccn2)c1,0.18 °C
11,Cc1ccc2sc(-c3ccc(NC(=O)CCc4ccccc4)cc3)nc2c1,0.4 °C
12,Cc1ccc(-c2cn(S(=O)(=O)c3cccc4nsnc34)nc2N)cc1,0.1 °C
13,Cc1ccccc1COc1ccc(Br)cc1/C=C1/N=C(c2ccco2)OC1=O,0.82 °C
14,O=C(Nc1ccc(Cl)cn1)c1cccc(NC(=O)c2cccs2)c1,0.37 °C
15,O=C(NCCC1=CCCCC1)Nc1cccc(F)c1,0.19 °C
16,O=C(/C=C/c1ccc(F)cc1)Nc1ccncc1,0.57 °C
17,Cc1ccc(NC(=O)C(C)Sc2nc3c(c(=O)[nH]2)CCCC3)cc1Cl (configuration not stated),0.01 °C
18,COc1cccc(NC(=O)Nc2cc(C)ccc2F)c1,0 °C
19,Cc1ccc(S(=O)(=O)Nc2ccc(C(=O)Nc3ccc4c(c3)OCO4)cc2)cc1,1.03 °C (active)
20,O=c1[nH]c(SCc2ccc(Cl)c(Cl)c2)nc2ccccc12,0.11 °C
21,CCCOC(=O)c1c(NC(=O)C2CC=CCC2C(=O)O)sc(C)c1-c1ccc(F)cc1 (configuration not stated),0.77 °C
22,Cc1ncc(CNc2ccc(-c3nc4ccccc4[nH]3)cc2)cn1,0.14 °C
23,CC(=O)Nc1ccc(NC(=O)c2cc3ccccc3o2)cc1,1.73 °C (active)

row,Structure (SMILES),thermal shift dTm
1,Cc1ccc(NC(=O)Nc2ccc3snnc3c2)cc1,-0.45 °C (inactive)
2,CC(=O)Nc1cccc(NC(=O)COc2ccc(F)cc2Cl)c1,0 °C (inactive)
3,COc1ccc(OC)c(NC(=O)Nc2cccc(NC(C)=O)c2)c1,1.91 °C (active)
4,Cc1nc(N)sc1-c1nnc(Nc2ccccc2)s1,2.14 °C (active)
5,O=C(C#Cc1ccccc1)Nc1ccc2c(c1)OCCO2,0.24 °C
6,O=C(/C=C/c1ccco1)NCc1cccc(CNC(=O)/C=C/c2ccco2)c1,1.04 °C (active)
7,O=C(Nc1nccs1)c1ccc(-c2cccc(Cl)c2Cl)o1,0.19 °C
8,Cc1nonc1CC(=O)N1CCc2ccc(NC(=O)Cc3ccccc3F)cc2C1,0.29 °C
9,CCN(CC)C(=O)c1cccc(NC(=O)Nc2ccc(Cl)cc2)c1,0.23 °C
10,COc1cccc(NC(=O)Nc2cccc3ccccc23)c1,0.01 °C
11,O=C(Nc1cccc(OCc2ccccc2)c1)c1ccco1,0.23 °C
12,COc1ccc(/C=C/C(=O)Nc2cccc(C(C)=O)c2)cc1,1.18 °C (active)
13,CC1=Nc2ccccc2/C1=C/c1c(O)n(Cc2ccco2)c(=O)[nH]c1=O,0.93 °C
14,Cc1cc(N(C)C)nc(N2CCN(C(=O)Nc3cccc(F)c3)CC2)n1,-0.08 °C (inactive)
15,COc1ccc(OC)c(-c2nc(NC(=O)c3ccccc3OC)sc2C)c1,-7.06 °C (inactive)
16,CCC(=O)c1ccc(OCC(=O)Nc2ccc(NC(C)=O)cc2)cc1,-0.03 °C (inactive)
17,C=C(C)COc1ccc(NC(=O)c2cccnc2)cc1,0.13 °C
18,O=C(Nc1ccc2ncccc2c1)c1cccc([N+](=O)[O-])c1,0.53 °C
19,COc1ccc(NC(=O)c2ccc(Cl)s2)cc1OC,0.19 °C
20,CC(C)N(Cc1nc(-c2ccc(Cl)cc2)no1)S(=O)(=O)c1ccc(F)cc1,0.02 °C
21,CCOc1ccc(NC(=O)Nc2cc(OC)c(OC)c(OC)c2)cc1,1.64 °C (active)
22,CC(NS(=O)(=O)c1ccc(Cl)cc1)C1C2CC3CC(C2)CC1C3 (configuration not stated),0.05 °C
23,CCN(CC)c1ccc2cc(-c3nc4ccccc4o3)c(=O)oc2c1,0.15 °C

row,Structure (SMILES),thermal shift dTm
1,COC(=O)c1cccc(NC(=O)c2ccc(Cl)s2)c1,0.04 °C
2,Nc1cccc(/C=C/C(=O)c2ccccc2)c1,0.57 °C
3,COc1ccc(NC(=O)c2ccoc2)cc1Cl,0.23 °C
4,O=C(COc1ccc(Cl)cc1)NCCSCc1ccc(Cl)c(Cl)c1,0.11 °C
5,COc1ccc(C(=O)Nc2nc(-c3cc(OC)ccc3OC)c(C)s2)cc1,2.73 °C (active)
6,O=C(Nc1nccs1)c1cccc(NC(=O)c2cc3ccccc3o2)c1,1.07 °C (active)
7,c1ccc(COc2ccc(-c3noc(-c4ccccn4)n3)cc2)cc1,0.01 °C
8,Cc1nc(NC(=O)c2ccc(Br)s2)sc1C,0.27 °C
9,C(=C\c1nnc(-c2ccccc2)o1)/c1cc2ccccc2o1,0.18 °C
10,CCCc1cc(=O)[nH]c(SCC(=O)Nc2nc(-c3ccccc3)cs2)n1,1.07 °C (active)
11,Cc1cc2ncn(CCCOc3ccc(Cl)cc3)c2cc1C,0.11 °C
12,Cc1noc(NS(=O)(=O)c2ccc(NC(=O)Nc3ccc(Cl)cc3)cc2)c1C,0.7 °C
13,Cc1[nH]nc(-c2ccc(O)c(O)c2O)c1Oc1ccc(F)cc1,-5.32 °C (inactive)
14,O=C(Nc1cccc(-c2ccco2)c1)C1CCN(C(=O)CCc2ccco2)CC1,1.03 °C (active)
15,Cc1nnc(NC(=O)c2ccc(NC(=O)c3ccco3)cc2)s1,0.7 °C
16,COc1ccc(C(=O)/C=C/c2cccc(OC)c2)cc1,2.07 °C (active)
17,Cc1ccc(C(=O)Nc2nc(-c3ccccc3)c(C)s2)s1,0.01 °C
18,Cc1ccc(-c2cc(-c3ccc(F)cc3)n[nH]2)c(O)c1,1.84 °C (active)
19,COc1ccc(-c2nnc(Nc3ccc(O)cc3)c3ccccc23)cc1,0.15 °C
20,COc1ccc(CCC(=O)Nc2nc3ccc(S(C)(=O)=O)cc3s2)cc1,0.35 °C
21,FC(F)(F)c1ccccc1NC(=S)Nc1ccc(OCc2ccccc2)cc1,0.68 °C
22,COc1ccc(-c2c(-c3ccc(OC)c(C)c3O)n[nH]c2C(F)(F)F)cc1,0.76 °C
23,CC(=O)Oc1ccc2cc(-c3ccc(Cl)cc3)c(=O)oc2c1,0.11 °C

row,Structure (SMILES),thermal shift dTm
1,NC(=O)c1cn(-c2ccccc2)nc1-c1ccc(-c2ccccc2)cc1,0.07 °C
2,CC1CCc2c(sc3ncn(CC(=O)Nc4ccccc4F)c(=O)c23)C1 (configuration not stated),0.26 °C
3,COc1ccc2[nH]cc(CCNC(=O)c3ccc(NC(C)=O)cc3)c2c1,1 °C (active)
4,Cc1ccc(NC(=O)NCc2nc(-c3ccccc3Cl)no2)cc1,0.2 °C
5,Cc1sc(NC(=O)C#Cc2ccccc2)c(C(N)=O)c1C,0.33 °C
6,O=C(Nc1cccc(OCC2CCCO2)c1)c1cccs1 (configuration not stated),0.09 °C
7,O=C(CCc1ccccc1)Nc1cccc(-c2nc3ccccc3s2)c1,0.59 °C
8,C=CCc1c(C)nc2c(-c3ccccc3)cnn2c1NCc1cccnc1,-0.08 °C (inactive)
9,Cc1ccc(NC(=O)Nc2ccc(S(=O)(=O)Nc3ccccn3)cc2)cc1,2.37 °C (active)
10,O=C(Nc1cccc(-c2nc3ccccc3[nH]2)c1)C1CCCO1 (configuration not stated),0.02 °C
11,O=C(CCCc1c[nH]c2ccccc12)NCCOc1ccc(Cl)cc1,-0.03 °C (inactive)
12,COc1ccc(NC(=O)Nc2ccc(C)cc2)c(OC)c1,0.2 °C
13,COC(=O)C1=C(C)N(c2ccc(Cl)cc2)C(=O)/C1=C\c1ccco1,0.01 °C
14,COc1cc(/C=N/O)cc(Br)c1OCc1ccccc1F,0.16 °C
15,COc1ccc(C(=O)Oc2ccccc2Cl)cc1Br,0.06 °C
16,Cc1ccc(NC(=O)Nc2ccc(C)c(F)c2)c(C)c1,0.56 °C
17,O=S1(=O)CC2C(C1)N(c1cccc(C(F)(F)F)c1)C(=S)N2c1ccccc1 (configuration not stated),-0.16 °C (inactive)
18,CCC(c1ccccc1)c1nnc(NC(=O)Nc2ccccc2F)s1 (configuration not stated),0.2 °C
19,COc1ccc(-c2nc(-c3cccs3)c(-c3cccs3)[nH]2)cc1,0.25 °C
20,O=C(CCSc1nc2sc3c(c2c(=O)[nH]1)CCCC3)Nc1ccccc1,0.02 °C
